Bioassay records deposited in PubChem BioAssay by National Center for Advancing Translational Sciences (NCATS).
This is a sample that favours compounds with a hit; in the whole collection about 19% have one here.
ELG1 DNA repair: inhibitors of ELG1-dependent DNA repair in HEK293T cells. Potency, µM (titrated, usually from 46.1 µM), actives largely listed as inhibitors. hit rate 2.3% among 330,000. HEK293T ELG1-luciferase reporter, luminescence, 16 h; DNA damage induced by 5-fluorouridine; note: nearly all actives have a fitted effect of over 55% in size
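DMSO vehicle served as the neutral condition. Each well held 2,000 cells given 5-fluorouridine plus compound; after 16 hr at 37 °C/5% CO2, ONE-Glo was added and luciferase measured 30 min later.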
HT1080 IDH1KD tx: HT-1080 IDH1 knockdown cell toxicity (counter line); hit rate 2% among 360,000; Potency, µM (series often up to 46.1 µM), usual class: cytotoxic; HT-1080 IDH1 knockdown viability, ATP luminescence, 48 h; AID 686971
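Luminescent ATP read-out (CellTiter-Glo, 10 min at room temperature) after 48 h compound exposure at 37 °C gave viability of IDH1-knockdown HT-1080 cells. Activity was normalised to DMSO and cell-free wells, then fitted as concentration-response curves.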
HT1080-NT tox: kills 2HG-producing HT-1080-NT fibrosarcoma cells; HT-1080-NT fibrosarcoma viability, CellTiter-Glo ATP luminescence, 48 h; Potency, µM (top dose mostly 46.1 µM), most hits filed as cytotoxic; hit rate 1.6% among 360,000; AID 686970;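 note: NT is the 2HG producing partner of a matched IDH1 knockdown line; nearly all actives have a fitted effect of over 55% in size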
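Luminescent CellTiter-Glo readout after 48 hours of compound exposure at 37 degrees C defined viability of HT-1080-NT cells. Activity was normalized to DMSO wells and cell-free media wells; concentration-response curves were fitted and assigned curve classes.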
IL1B secr inh: inhibitors of inflammasome signaling (IL-1 beta secretion); THP-1 LPS/ATP IL-1B secretion, AlphaLISA, 16 h; hits give low values; activity change, % at 57.5 µM; hit rate 4.7% among 360,000; AID 743279; in the data active = activity change below about -50%; inconclusive = mostly about -30% to -49%
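THP-1 cells pretreated 1 hr with compounds (up to 57.5 uM final), then stimulated with LPS (250 ng/mL final) plus ATP (1.25 mM final); secreted IL-1B measured by AlphaLISA after 16 hr, decreased signal indicating inhibition.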
DT40 TDP1 CPT: growth inhibition of DT40 Tdp1-/-;hTDP1 cells with camptothecin (screen for TDP1 inhibitors) | chicken DT40 Tdp1-/-;hTDP1 cells + 20 nM CPT, ATP luminescence, 48 h | Potency, µM (top dose mostly 46.2 µM), hits mostly inhibitors | hit rate 12% among 420,000 | AID 686979; note: nearly all actives have a fitted effect of over 55% in size
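Cell growth measured by CellTiter-Glo luminescence after a minimum 48 h, 37 C compound exposure with 20 nM CPT in Tdp1-knockout DT40 cells stably expressing hTDP1, seeded 400/well; qHTS titration format.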
TDP1 cell noCPT: qHTS for Inhibitors of human tyrosyl-DNA phosphodiesterase 1 (TDP1): qHTS in cells in absence of CPT | DT40 Tdp1-/- hTDP1 cells, no CPT, ATP luminescence, 48 h | Potency, µM (titrated, usually from 46.2 µM), most hits filed as inhibitors | hit rate 15% among 420,000 | AID 686978, 2013; note: nearly all actives have a fitted effect of over 55% in size
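Readout: luminescence from CellTiter-Glo after 30 min in the dark at RT. Cells: DT40 Tdp1-/- with stable hTDP1, 400/well. Exposure: compounds alone, ≥48 hr, 37 °C.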
Hits are given with their value; 0 = inactive; ? = inconclusive; - = not tested or not shown; ! = not active in a repeat; [ ] = remark or other dose. Unless noted, calls come from the whole dose curve; as a rule, active = well fitted curve in the direction sought with a large enough effect; inconclusive = small, poorly fitted or top-dose-only effect, or another doubt; inactive = no such curve, though single readings can be large; an effect the other way counts as inactive or inconclusive.

SMILES	ELG1 DNA repair	HT1080 IDH1KD tx	HT1080-NT tox	IL1B secr inh	DT40 TDP1 CPT	TDP1 cell noCPT
COc1cc2nc(N(CCN(C)C)C(=O)c3ccc4ccccc4c3)sc2cc1OC	0	0	0	0	0	0
CN1CC(C(=O)Nc2ccc(F)c(Cl)c2)CC1=O (stereo not given)	0	0	0	0	0	0
COc1cccc2c1CCC1=CC(=O)CC[C@@]12C	-	-	-	-	0	0
COc1ccccc1C=NN=C(NN=Cc1ccccc1OC)NN=Cc1ccccc1OC	-	?	?	-81.6	?	?
Cc1noc2ncnc(SCc3ccc(C(F)(F)F)cc3)c12	0	0	0	?	?	16µM
c1ccc(OCCNc2ccn3nc(-c4ccc(OCCN5CCOCC5)cc4)cc3n2)cc1	-	?	?	0	9.2µM	16µM
CCN(CC)c1ccc(NC(=O)Nc2ccccc2)cc1	?	0	0	?	0	?
CC(=O)Nc1ccc(C(=O)NNC(=O)c2csc(N3CCOCC3)n2)cc1	-	0	0	0	?	7.3µM
CN(C)C1=NC[C@H](Cc2ccccc2)N1CCCC1CCCC1	0	?	20.6µM	?	16.4µM	20.6µM
CC1(C(=O)NCc2cccc3ccccc23)CCN1CCc1ccccc1 (stereo not given)	-	?	?	0	?	18µM
COc1cccc(Cn2c3ccc(NC(=O)Cc4cc(OC)ccc4OC)cc3c(=O)n2C)c1	-	?	?	-78	12µM	21µM
COc1cccc(CNC(=O)COC(=O)c2cc([N+](=O)[O-])ccc2N2CCCC2)c1	?	0	0	?	16.4µM	23.1µM
O=C(NCc1ccccn1)c1ccc([N+](=O)[O-])cc1	0	0	0	0	0	0
CCOC(=O)Cc1csc(NC(=O)c2cc(C)on2)n1	-	0	0	0	0	0
O=C(Oc1oc(-c2ccco2)nc1C=Nc1ccccc1)c1ccoc1	?	0	0	-68	5.2µM	12µM
CC1(C)CCN2CCC(C)(C)c3c(O)ccc1c32	?	?	?	0	3.3µM	3.7µM
Cc1ccccc1NC(=O)c1ccc([N+](=O)[O-])o1	?	26µM	0	?	?	12µM
Cc1ccc2cc3c(NC(=O)c4cccnc4)nn(C)c3nc2c1	0	0[9.24 µM]	0	0	0	13µM
Cc1cn2c(=O)c3ccccc3nc2n2c(=O)c3ccccc3nc12	-	-	-	-	0[9.04 µM]	0[9.04 µM]
COC(=O)c1ccccc1NC(=S)NC(NC(=O)c1ccccc1[N+](=O)[O-])C(Cl)(Cl)Cl (stereo not given)	0	0	0	0	0	0
O=C(CC1C(=O)NCCN1Cc1ccc(-c2ccccc2)cc1)NCCCn1ccnc1 (stereo not given)	0	0	0	0	0	0
CCOc1ccc(CCNC(=O)c2cc3n(n2)CCCN(Cc2ccc(C)cc2)C3=O)cc1OCC	-	-	-	-	9.2µM	15µM
Cc1ccc(S(=O)(=O)NCCC(=O)NCC(=O)Nc2c(C)cccc2C)cc1C	0	0	0	0	0	0
CC1(C(=O)Nc2ccc(Cl)c(Cl)c2)CCN1C(=O)CC1CCCC1 (stereo not given)	-	0	0	0	25.9µM	?
CC1S/C(=C(\C#N)C(=O)NCc2ccco2)N(Cc2ccco2)C1=O (stereo not given)	0	0	0	0	8.2µM	?
SMILES	ELG1 DNA repair	HT1080 IDH1KD tx	HT1080-NT tox	IL1B secr inh	DT40 TDP1 CPT	TDP1 cell noCPT
O=c1c(-c2ccc(F)cc2)nc2cncnc2n1Cc1ccccc1	-	-	-	-	?	16µM
O=C(NCCc1ccccc1)c1ccc2c(c1)N(Cc1ccc(F)cc1Cl)C(=O)CS2	-	-	-	-	0	0
COc1ccc(S(=O)(=O)N2CCCCC2)cc1NC(=O)CCCNC(=O)c1ccc(Cl)cc1	0	0	0	0	?	0
COc1ccc2oc(CS(=O)c3ccccc3)c(C(=O)O)c2c1 (stereo not given)	?	0	0	0	0	0
CC1=C(C(=O)N2CCCCCC2)CC(CC(=O)NCC2CCCCC2)C(=O)N1Cc1ccccc1 (stereo not given)	-	0	0	0	?	?
Cc1ccc(-c2c(C(=O)NCc3ccc(F)cc3)oc(=O)c3ccccc23)cc1	?	0	0	?	?	20.6µM!
O=C(Nc1ccc(Br)cn1)c1cnn2c1NC(=C1CC1)C=C2C(F)F	-	-	-	-	0	0
Cc1ccc(CNC(=O)CCNS(=O)(=O)c2cccc3nsnc23)cc1	0	0	0	0	0	0
COc1ccc(CCNC(=O)c2ccccc2NC(=O)CN2CCN(c3ccccc3O)CC2)cc1	5.2µM	0	0	0	?	10µM
CCOc1ccccc1OCCCC(=O)NC1CCCc2ccccc21 (stereo not given)	0	0	0	0	?	?
COCCn1c(C)cc(C(=O)COC(=O)c2ccc3c(c2)NC(=O)CS3)c1C	?	0	0	?	0	?
CC1C2(C)OCC(C#N)(C(=N)O2)C1(C#N)C#N (stereo not given)	0	-	-	-	-	-
COc1ccc(CC2(c3ccccc3)NC(=O)NC2=O)cc1 (stereo not given)	-	0	0	0	?	?
COc1cccc(CNC(=O)CCS(=O)(=O)c2cc3c4c(c2)CCN4C(=O)CC3)c1	-	-	-	-	0	0
Cc1ccccc1C1CC(c2ccc(F)cc2)Nc2nc(N)nn21 (stereo not given)	?	0	0	0	21µM	?
